# The list is not random: actives were taken first. Their share in the collection is about 2.6%.
# CF NFkB inh = inhibitors of PAF-induced NF-kB signaling, primary screen, cell-based, GFP fluorescence, uHTS; KKLEB NF-kB-GFP reporter, GFP fluorescence overnight; inhibition, % at 5 µM; hit rate 0.86% among 360,000; AID 588850, 2011;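 active = at least 50% inhibition at 5 µM, scaled per plate between neutral and stimulator controls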;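 also: PAF is a Pseudomonas aeruginosa culture filtrate used as stimulus; plate controls were PAF-stimulated DMSO wells for no effect and unstimulated DMSO wells for full effect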
# KKLEB cytotox = cytotoxicity in KKLEB CF airway cells, primary screen, cytotoxicity control for CF NF-kB inhibitor project, cell-based, uHTS, fluorescence assay plates | activity change (cytotoxicity), % at 5 µM | KKLEB CF airway cells viability, ATPlite luminescence, overnight; active compounds read low; cells stimulated with P. aeruginosa culture filtrate | hit rate 0.36% among 360,000;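 active = corrected activity change at or below -50% at 5 µM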
# TROY signal inh = inhibitors of TROY-driven NF-kB signaling, primary screen, Q293 LMP1-TROYcd cells, NF-kB luciferase, uHTS | Q293 LMP1-TROYcd NF-kB luciferase reporter, 4 h | inhibition, % at 10 µM | hit rate 0.98% among 360,000 | AID 1347056, 2019;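 active = compounds whose plate-normalised and pattern-corrected inhibition of the luciferase reporter signal at the single screening dose is 50% or more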
# TWEAK-Fn14 inh = inhibitors of TWEAK-Fn14 signaling, primary screen, luciferase reporter cells, uHTS; inhibition, % at 10 µM; hit rate 2% among 360,000; TWEAK-stimulated Fn14 reporter cells, luciferase luminescence, 8 h; in the data active = inhibition above about 50%
# LGR2 inh = inhibitors of bursicon-induced LGR2 CRE-luciferase signal, primary screen, cell-based, HEK293, CRE-luciferase reporter, bursicon stimulation; AID 720647, 2013; Drosophila bursicon receptor LGR2 (rickets); inhibition, % at 9.99 µM; hit rate 0.35% among 380,000; bursicon-stimulated, 4 h;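 active = drop in luminescence signal, shown as inhibition above about 50% in the replicate tests, limit read from the data, passing the limit was not always enough; inconclusive = probably only some replicates passing the limit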;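 also: agonist challenge used bursicon conditioned medium at about half maximal strength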
# EWS-Fli block = EWS/Fli-driven NR0B1 reporter inhibitors, primary screen, A673 cells, NR0B1 luciferase, luminescence, MLPCN library | AID 651661, 2012 | hit rate 0.67% among 350,000 | viability-normalised | inhibition, % at 12.6 µM;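 active = mean inhibition of at least 50% after viability correction, with every replicate also passing that limit; inconclusive = mean reaches 50% but only one of two replicates passes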;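 also: firefly luciferase signal divided by Alamar Blue viability fluorescence both relative to DMSO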
# The depositor's hits bear a star; ? = inconclusive; . = no result shown; ! = not active in a repeat.
SMILES,CF NFkB inh,KKLEB cytotox,TROY signal inh,TWEAK-Fn14 inh,LGR2 inh,EWS-Fli block
CNC(=O)C[C@H]1CC[C@@H]2[C@H](COc3ccc(NC(=O)NC4CCCC4)cc3C(=O)N2C)O1,.,.,.,.,-10.8,-15.3
COc1cc(OC)c(OC)cc1/C=N/n1c(C)nc2ccccc2c1=O,3.9,2.6,12.6,96.9*,7.4,-7.5
CCN1CCN(Cc2ccc(NC(=O)c3ccc(C)c(/C=C/c4cnc(Nc5cc(N6CCNCC6)nc(C)n5)cn4)c3)cc2C(F)(F)F)CC1,76.3*!,-8.4,-17.2,-64.1,.,.
OC[C@@H]1[C@H](c2ccc(C#CC3(O)CCCC3)cc2)[C@@H]2CN(Cc3cccnc3)CCCCN12,.,.,.,.,0.4,-1.0
CN1C(=O)c2cc(NC(=O)C3CCCC3)ccc2OC[C@@H]2O[C@H](CC(=O)NCC3CC3)CC[C@@H]21,.,.,.,.,3.6,-0.2
CC(C)C#Cc1ccc2c(c1)O[C@@H](CN(C)C(=O)C1CC1)[C@@H](C)CN([C@H](C)CO)S2(=O)=O,.,.,.,.,-28.7,2.7
Cc1ccccc1OCc1n(CC(=O)OC2CC(C)CCC2C(C)C)c2ccccc2[n+]1C (stereo not given),83.2*,-82.7*,64.5*,83.2*!,74.7*,?
COc1ccc(/C=C/C(=O)c2ccccc2)cc1COc1ccc(F)cc1,-0.6,-8.1,-38.9,8.4,23.6,10.6
Cc1ccc(-c2nc3cccnc3o2)cc1NC(=O)COc1ccc(C(C)(C)C)cc1,-17.3,-3.4,55.5*,59.1*,.,.
O=C(N[C@H]1C/C=C\C[C@@H](CC(=O)N(CCO)Cc2ccccc2)C(=O)NC[C@H](c2ccccc2)OC1=O)OCC1c2ccccc2-c2ccccc21,-8.8,-6.6,21.2,51.5*,.,1.7
COc1ccc(C(CC(=O)c2ccccc2)CC(=O)c2ccccc2)cc1,0.9,-0.6,-23.4,-24.2,21.4,-2.6
COc1ccc(/C=N/Nc2cc(C)nc3ccccc23)cc1,-99.5,0.5,-4.3,-25.8,-7.2,9.8
COc1cccc(-c2ccc([C@@H]3[C@@H](CO)N4C(=O)CN(C(=O)C5CCC5)C[C@@H]34)cc2)c1,.,.,.,.,10.9,7.2
c1cnc2c(-c3cccc4nccn34)cccc2c1,-5.5,10.7,-16.8,-14.1,-1.8,-2.0
CC(=O)Nc1ccc2c(c1)C(=O)N(C)[C@@H]1CC[C@@H](CC(=O)NCc3ccc(F)cc3)O[C@H]1CO2,.,.,.,.,-5.7,6.7
Cc1cc(C)n(CC(O)Cn2c3ccccc3c3ccccc32)n1 (stereo not given),-10.1,-1.9,11.9,-12.1,0.5,.
CC1CC(CN)CC(CO)C1 (stereo not given),-14.3,4.1,22.6,53.2*,8.0,0.7
CC(=Cc1ccccc1)C=C1SC(=S)N(CCCC(=O)Nc2ccc(C(=O)O)cc2)C1=O,16.2,21.8,29.1,63.6*,-13.5,-42.5
CCOC(=O)C(C)(C)NS(=O)(=O)c1ccc(Cl)c([N+](=O)[O-])c1,-6.4,-1.6,-4.2,14.0,-0.3,12.3
O=C(Cc1cccc(C(F)(F)F)c1)NCc1cccc(Cl)c1,-10.2,-0.9,-6.8,17.1,0.7,-19.3
O=C1C=C(N2CCOCC2)c2cccc3cccc1c23,-15.5,0.8,2.0,3.9,18.2,-3.6
Cc1ccc2nc(-c3cccc(Br)c3)c(Cc3ccsc3)n2c1,.,.,.,.,-141.3,-116.5
O=C(NCc1cccnc1)c1ccc(-c2ccc(Cl)cc2)o1,-15.2,-15.3,-11.6,-11.6,-1.9,10.6
Cc1ccc(C2=NN(C(=O)CCl)C(c3ccco3)C2)o1 (stereo not given),27.0,-16.7,-1.6,55.0*,-1.4,49.0
COc1ccc2cc3c(N)nn(C(=O)C4CCC(C(C)(C)C)CC4)c3nc2c1 (stereo not given),82.2*,-7.3,55.4*,89.9*,11.9,-6.2
SMILES,CF NFkB inh,KKLEB cytotox,TROY signal inh,TWEAK-Fn14 inh,LGR2 inh,EWS-Fli block
Cc1ccc(S(=O)(=O)N2CCN(c3cc4c(cc3[N+](=O)[O-])n(C)c(=O)n4C)CC2)cc1,-11.0,-1.7,50.6*,34.9,9.4,6.6
Cc1ccc(-c2ccc3c(c2)O[C@H](CN(C)Cc2ccccn2)[C@@H](C)CN([C@H](C)CO)S3(=O)=O)cc1,.,.,.,.,12.8,62.7*
COc1ccc(-c2cc(C#N)nc(Oc3ccc(Cl)cc3)n2)cc1,25.4,-12.9,16.2,27.0,8.7,-3.6
O=c1[nH]c(-c2ccccn2)cc2ccccc12,-29.4,-5.7,36.0,78.9*,-71.2,.
CCC(=O)Nc1ccc2c(c1)OC[C@H](C)N(C(=O)c1ccc(F)cc1)C[C@@H](C)[C@@H](OC)CN(C)C2=O,.,.,.,.,-8.0,0.7
C[C@H](NC(=O)C[C@H]1CC[C@H](NC(=O)Nc2ccc3c(c2)OCO3)[C@H](CO)O1)c1ccccc1,.,.,.,.,-47.6,2.7
CN(C)CCNC(=O)c1cccc2nc3cccc(F)c3nc12,-32.0,-2.7,-94.8,-50.9,36.7,56.2*
Oc1cccc2ccc(/C=C/c3ccccc3Cl)nc12,-1.5,-0.6,74.3*,94.6*,-44.8,-17.9
CCCCc1nc(N2CCN(C(=O)c3ccco3)CC2)c(C#N)c2c1CCCC2,-0.2,-12.7,67.7*,-7.0,32.7,.
CC(C)NC(=O)N(C)C[C@@H]1Oc2ccc(NS(C)(=O)=O)cc2C(=O)N([C@@H](C)CO)C[C@@H]1C,.,.,.,.,12.3,2.8
COC(=S)Nc1cccc(C(F)(F)F)c1,4.2,-6.3,-10.0,-6.7,-4.6,-1.5
CCOC(=O)/C=C/C(=O)Nc1cccc([N+](=O)[O-])c1,87.5*,-45.0,2.9,-19.5,.,.
Cc1ccc(-c2csc3ncn(/N=C/N(C)C)c(=O)c23)o1,-2.9,-6.1,9.7,98.5*,.,.
CN1C(=O)C2(Oc3ccccc3C3CC(c4ccccc4)=NN32)c2ccccc21 (stereo not given),-20.0,9.4,-43.0,81.2*,.,.
CO[C@@H]1CN(C)C(=O)c2ccc(NC(=O)C3CCC3)cc2OC[C@H](C)N(C)C[C@@H]1C,.,.,.,.,1.1,-2.9
COc1ccc(-c2ccc([C@H]3[C@@H](CO)N4CCCCN(S(=O)(=O)c5cccs5)C[C@H]34)cc2)cc1,.,.,.,.,12.2,6.8
CC(C)C#Cc1ccc2c(c1)O[C@@H](CN(C)C(=O)Nc1ccccc1)[C@@H](C)CN([C@H](C)CO)S2(=O)=O,.,.,.,.,1.4,5.2
COc1ccc(S(=O)(=O)N(C)C[C@@H]2Oc3ccc(NC(=O)Cc4ccccc4)cc3CC(=O)N([C@H](C)CO)C[C@@H]2C)cc1,.,.,.,.,8.1,0.7

# Bioassay records (PubChem BioAssay)
